Bioassay records (PubChem BioAssay)
NPR1 antag: Natriuretic polypeptide receptor (hNpr1) antagonism - Primary qHTS; Atrial natriuretic peptide receptor 1 (Homo sapiens), P16066; HEK293 hNpr1 GloSensor cGMP, ANP-stimulated luminescence; Potency, µM (series often up to 46.3 µM), actives largely listed as inhibitors; 1.6% of 76,000 active; AID 1347048, 2019; calls by dose curve; also: nearly all actives have a fitted effect of over 60% in size
Target sequence (P16066 whole entry, looked up): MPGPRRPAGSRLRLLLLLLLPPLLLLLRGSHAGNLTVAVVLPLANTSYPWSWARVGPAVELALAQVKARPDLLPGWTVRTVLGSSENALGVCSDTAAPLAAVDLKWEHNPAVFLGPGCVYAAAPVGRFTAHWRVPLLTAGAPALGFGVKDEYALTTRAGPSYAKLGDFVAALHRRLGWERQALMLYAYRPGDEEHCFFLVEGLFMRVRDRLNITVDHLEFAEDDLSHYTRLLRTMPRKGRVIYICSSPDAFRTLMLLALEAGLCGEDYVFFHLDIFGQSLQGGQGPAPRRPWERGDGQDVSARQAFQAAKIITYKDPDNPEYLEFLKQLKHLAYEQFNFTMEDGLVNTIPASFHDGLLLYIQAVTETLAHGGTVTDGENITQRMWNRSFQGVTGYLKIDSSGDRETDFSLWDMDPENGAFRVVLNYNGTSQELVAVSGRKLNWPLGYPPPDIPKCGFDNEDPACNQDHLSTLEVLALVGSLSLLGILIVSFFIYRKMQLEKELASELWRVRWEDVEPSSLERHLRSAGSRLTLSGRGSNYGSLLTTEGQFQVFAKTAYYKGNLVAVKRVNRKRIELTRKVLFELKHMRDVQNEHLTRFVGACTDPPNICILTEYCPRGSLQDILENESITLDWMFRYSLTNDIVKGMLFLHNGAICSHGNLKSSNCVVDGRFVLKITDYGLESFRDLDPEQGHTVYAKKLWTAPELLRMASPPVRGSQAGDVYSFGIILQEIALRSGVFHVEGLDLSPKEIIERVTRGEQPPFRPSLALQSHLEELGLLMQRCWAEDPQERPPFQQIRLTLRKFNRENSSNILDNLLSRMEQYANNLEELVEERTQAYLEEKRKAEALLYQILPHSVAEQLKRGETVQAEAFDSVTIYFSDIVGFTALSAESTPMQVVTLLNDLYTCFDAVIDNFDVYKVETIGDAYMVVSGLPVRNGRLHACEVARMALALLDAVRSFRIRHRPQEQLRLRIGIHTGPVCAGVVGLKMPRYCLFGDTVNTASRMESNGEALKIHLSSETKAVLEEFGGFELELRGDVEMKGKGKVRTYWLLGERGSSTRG
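HEK293 cells stably expressing human Npr1 and cGMP GloSensor pGS-40F, loaded 2 h with 2% GloSensor reagent, given compound 30 min at room temperature. Luminescence read before and 20 min after 0.1 nM hNppA.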
Luciferase inh: Firefly luciferase inhibition profiling of diverse chemical library using quantitative high-throughput screening; Luciferin 4-monooxygenase (Photinus pyralis), P08659; 2.5% of 76,000 active; purified P. pyralis luciferase, luminescence, biochemical; AID 1347043, 2019; Potency, µM (highest dose often 115 µM), actives largely listed as inhibitors; also: nearly all actives have a fitted effect of over 65% in size
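Purified P. pyralis luciferase (10nM final) in 50mM Tris acetate pH 7.5, 10mM Mg acetate, 0.01% Tween-20, 0.05% BSA with 10uM D-luciferin and 10uM ATP. Compounds titrated qHTS. Luminescence imaged on CCD.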
HEK cytotox: Cytotoxic Profiling in HEK 293 Cell Line of Diverse Libraries Using Quantitative High-Throughput Screening. AID 1345083, 2018. Potency, µM (highest dose often 115 µM), hits mostly inhibitors. 6.6% of 94,000 active. HEK 293 viability, ATP luminescence (CellTiter-Glo), 48-72 h; also: nearly all actives have a fitted effect of over 60% in size
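Viability of HEK 293 cells, plated at 250 cells/well, was judged by cellular ATP after compound treatment for 48 or 72 hr. Luminescence was imaged 10 min after CellTiter-Glo addition at room temperature.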
3T3 cytotox: Cytotoxic Profiling in NIH 3T3 Cell Line of Diverse Libraries Using Quantitative High-Throughput Screening; NIH 3T3 viability, CellTiter-Glo ATP luminescence, 48-72 h; Potency, µM (top dose mostly 96.7 µM), most hits filed as inhibitors; 4.3% of 94,000 active; also: nearly all actives have a fitted effect of over 55% in size
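Luminescent ATP readout (CellTiter-Glo, 10 min RT) after 48 or 72 hr compound exposure of NIH 3T3 cells seeded at 400 cells/well in 1536-well format; quantitative HTS.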
SNCA viab count: GF-AFC viability counterscreen for inhibitors of alpha-synuclein gene (SNCA) expression | HEK-293-SNCA-luc viability, GF-AFC fluorescence, 24 h | Potency, µM (titrated, usually from 57.1 µM), most hits filed as cytotoxic | 0.12% of 150,000 active | AID 1671193, 2021; also: nearly all actives have a fitted effect of over 30% in size
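Cytotoxicity counterscreen: after 24 h compound treatment of genome-edited SNCA-luciferase HEK-293 cells, live-cell protease substrate GF-AFC read by fluorescence after 30 min; activity scaled between DMSO (0%) and medium-only (-100%), curves Hill-fitted.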
SNCA expr inh: Primary qHTS assay for inhibitors of alpha-synuclein gene (SNCA) expression; HEK-293 SNCA-luciferase knock-in, luminescence, 24 h; Potency, µM (highest dose often 57.2 µM), most hits filed as inhibitors; 0.17% of 140,000 active; AID 1671194, 2021; also: nearly all actives have a fitted effect of over 45% in size
Each line names hits and unclear results; the compound was inactive in the other large screens. An excerpt weighted towards active compounds, which were near 7.2% of everything screened. Unless noted, calls follow the shape of the dose curve; as a rule, active = well fitted curve in the direction sought with a large enough effect; inconclusive = small, poorly fitted or top-dose-only effect, or another doubt; inactive = no such curve, though single readings can be large; an effect the other way counts as inactive or inconclusive.

COC(=O)N1CCC(C(=O)N2CCC(N3CCOCC3=O)CC2)CC1	none (no result: NPR1 antag, Luciferase inh)
COc1cccc(NC(=O)C2(C)COCc3cnc(Nc4ccccc4)nc32)c1 (configuration not stated)	HEK cytotox 100µM, 3T3 cytotox 79µM
CCN(CC)C(=O)CCc1c(C)nn(-c2ccc(F)cc2)c1Oc1ccccc1C	HEK cytotox inconclusive, 3T3 cytotox 39.8µM
CCOc1ccc(C2NC(=O)N(Cc3noc(C4CCCCC4)n3)C3=C2C(=O)OC3)cc1 (configuration not stated)	HEK cytotox inconclusive, 3T3 cytotox inconclusive
O=C1CO[C@H]2CCN(Cc3c[nH]c4ccccc34)CC[C@@H]2N1Cc1ccccc1	HEK cytotox inconclusive, 3T3 cytotox 89µM
CN1C(=O)c2cccn2CC1C(=O)N1CCN(c2ccccn2)CC1 (configuration not stated)	none (no result: NPR1 antag, Luciferase inh)
NC(=O)c1ccc(Nc2cnc3ccc(-c4ccccc4)nn23)cc1	HEK cytotox inconclusive, 3T3 cytotox 28µM
CC(=O)Nc1ccc(CN2CCCCC23Cc2ccccc2CNC3=O)cc1 (configuration not stated)	none (no result: NPR1 antag, Luciferase inh)
CN1CCN(Cc2ccc(NC(=O)Nc3ccc(Oc4cc(NC(=O)C5CC5)ncn4)cc3)cc2C(F)(F)F)CC1	SNCA viab count inconclusive, SNCA expr inh 0.48µM (no result: NPR1 antag, Luciferase inh, HEK cytotox, 3T3 cytotox)
O=C(NCCc1ccccc1)c1ccc(CN2C(=O)NC3(CCOCC3)C2=O)cc1	HEK cytotox inconclusive
O=C(N1CCCC1c1nc(CCOc2ccc(F)cc2)no1)C1(c2ccccc2)CC1 (configuration not stated)	HEK cytotox inconclusive, 3T3 cytotox inconclusive, SNCA expr inh inconclusive
COc1cccc(OC)c1CN1CC(O)CN(C(=O)COc2ccccc2)CC1=O (configuration not stated)	3T3 cytotox inconclusive (no result: NPR1 antag, Luciferase inh, SNCA viab count, SNCA expr inh)
Cc1noc(C)c1-c1cnc2[nH]cc(CC(N)=O)c2c1	HEK cytotox inconclusive, 3T3 cytotox 10µM
O=C(NCc1cccnc1)C1CCCCN1Cc1ccc(-c2ccsc2)cc1 (configuration not stated)	HEK cytotox inconclusive, 3T3 cytotox inconclusive (no result: NPR1 antag, Luciferase inh)
CCCN(CC1CCOC1)C(=O)NCCC(C)C (configuration not stated)	none
Cc1noc(C)c1-c1cc2cc(C(C)C)oc2c(N(C)CCN(C)C)n1	HEK cytotox 35µM, 3T3 cytotox 25µM
CC(C)CCN1CC[C@@H]2OCC(=O)N(Cc3c[nH]c4ccccc34)[C@H]2CC1	HEK cytotox 100µM, 3T3 cytotox inconclusive
COc1cccc(-c2cccc(C(=O)N3CCN(C(=O)c4ccc(F)cc4)CC3)c2)c1	HEK cytotox 28µM, 3T3 cytotox inconclusive (no result: NPR1 antag, Luciferase inh)
CCn1ccc2oc(C)c(C(=O)N3CCN(c4cccc(C)c4C)CC3)c2c1=O	HEK cytotox 50µM, 3T3 cytotox inconclusive
COCCn1cc2c3c(cccc31)CN(C(=O)CCCc1ccccc1)CC2	HEK cytotox inconclusive, 3T3 cytotox inconclusive
COc1cccc(-c2cccc(C(=O)N3CCN(C(=O)c4ccc(C)cc4)CC3)c2)c1	HEK cytotox inconclusive, 3T3 cytotox inconclusive (no result: NPR1 antag, Luciferase inh)
COc1ccc(C(=O)Nc2ccc3c(N4CCOCC4)ncnc3c2)c(C)c1	Luciferase inh inconclusive, HEK cytotox inconclusive, 3T3 cytotox 22µM
CC(C)C[C@H](CO)NC(=O)C[C@@H]1c2nc(NC(=O)c3ccco3)sc2C[C@@H]2[C@](C)(CO)[C@H](O)CC[C@]21C	none
CC(C)(C)C(=O)NCCNC(=O)c1cccc(-c2ncccc2C#N)c1	none (no result: NPR1 antag, Luciferase inh)
O=C1[C@@H]2C[C@@H](CN2C2CCCC2)Oc2ccccc2N1Cc1ccccc1	HEK cytotox 100µM, 3T3 cytotox inconclusive
CCn1ccc(C(=O)N2CC(Oc3ccc(-c4nc(-c5ccccc5)no4)cc3)C2)n1	Luciferase inh inconclusive, HEK cytotox inconclusive, 3T3 cytotox 39.8µM, SNCA viab count inconclusive, SNCA expr inh inconclusive
O=C(COc1ccccc1)N1CCOC[C@H](Oc2ccccc2)C1	none
CCC1=Nc2cc(C(=O)NCCc3ccc(OC)c(OC)c3)ccc2Sc2ccccc21	none (no result: NPR1 antag, Luciferase inh, HEK cytotox, 3T3 cytotox)
Cn1ncc2c(C(=O)NCc3cccc(Cl)c3)cc(-c3ccsc3)nc21	HEK cytotox 32µM, 3T3 cytotox 16µM (no result: NPR1 antag, Luciferase inh)
COc1ccc(CC(=O)N2CCN(c3nccc(Nc4ccccc4F)n3)CC2)cc1	HEK cytotox 44.7µM, 3T3 cytotox inconclusive (no result: NPR1 antag, Luciferase inh)
CSc1ccc(-c2cccc(C(=O)NCC(=O)NCCc3ccc(Cl)cc3)c2)cc1	HEK cytotox inconclusive, 3T3 cytotox inconclusive (no result: NPR1 antag, Luciferase inh)
COCCn1ncc(N2CCCC(CC(=O)N(C)C3CCN(C)CC3)C2)cc1=O (configuration not stated)	none (no result: NPR1 antag, Luciferase inh)
CCc1nc2c(c(-c3ccc(O)cc3)n1)CCN(Cc1ccc(C(F)(F)F)cc1)CC2	NPR1 antag inconclusive, HEK cytotox 44.7µM, 3T3 cytotox inconclusive
COc1cccc(-c2ccccc2NC(=O)C2CCN(Cc3ccccc3F)CC2)c1	NPR1 antag inconclusive, HEK cytotox inconclusive, 3T3 cytotox 45µM
COc1ccc(Cc2nc3nccc(-c4ccc(OC)cc4F)n3n2)cc1	HEK cytotox inconclusive
COC(=O)COc1ccc(-c2nnc(Nc3ccc(O)cc3)c3ccccc23)cc1	SNCA viab count inconclusive, SNCA expr inh 28µM (no result: NPR1 antag, Luciferase inh, HEK cytotox, 3T3 cytotox)
O=C(NC1CCCN(c2cc(-c3ccc(F)cc3)[nH]n2)C1)c1ccc(F)c(F)c1 (configuration not stated)	HEK cytotox 45µM, 3T3 cytotox inconclusive
Cc1nn(-c2ccccc2)c2c1C(C1CC1)N(C1CN(C(=O)Cc3cccc(Cl)c3)C1)C2=O (configuration not stated)	HEK cytotox 25µM, 3T3 cytotox inconclusive (no result: NPR1 antag, Luciferase inh, SNCA viab count, SNCA expr inh)
COc1ccc(F)cc1-c1cccc(C(=O)NCCNC(=O)c2ccc(F)cc2)c1	HEK cytotox 35.5µM, 3T3 cytotox inconclusive (no result: NPR1 antag, Luciferase inh)
COCCN1CCCN(C(=O)c2ccoc2)c2ccccc21	HEK cytotox inconclusive
Cc1cccc(CNC(=O)C2CCCCC(=O)N2)c1 (configuration not stated)	none
O=C(NCc1ccc(F)c(F)c1)c1ccc2nnc(-c3cccc(C(F)(F)F)c3)n2c1	HEK cytotox 32µM, 3T3 cytotox 25µM (no result: NPR1 antag, Luciferase inh)
O=C(Nc1cccc(Cl)c1)c1ccnc(-c2nnc3ccc(N4CCOCC4)nn23)c1	HEK cytotox inconclusive, 3T3 cytotox inconclusive, SNCA viab count inconclusive
